Measurements taken from PubChem BioAssay (EPA / NIEHS).
Calls of active or inactive are those of the source. Rule for the calls: active = hit-call score of the fitted dose curve at least 0.9, where 1 is the maximum; inactive = score below 0.9.

How the values were obtained:
Settings in all cases: mRNA level, 48 h; actives raise or lower the signal
[1] = read-out: Intercellular Adhesion Molecule 1 (ICAM1), ICAM1 (gene 3383); assay: LTEA_HepaRG_ICAM1: Life Technologies and Expression Analysis (LTEA) Assay for Intercellular Adhesion Molecule 1 (ICAM1) using HepaRG (AID 2283507)
Summary of the method: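 ICAM1 transcript levels measured by qRT-PCR, normalized to three housekeeping genes (ACTB, GAPDH, POLR2A), after 48 h chemical exposure of HepaRG cells. Duplicate eight-point half-log series from 100 uM in 0.5% DMSO; gain or loss fitted against vehicle.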

[2] = read-out: Insulin-like growth factor-binding protein 1 (IGFBP1), IGFBP1 (gene 3484); assay: LTEA_HepaRG_IGFBP1: Life Technologies and Expression Analysis (LTEA) Assay for Insulin-like growth factor-binding protein 1 (IGFBP1) using HepaRG (AID 2283508)
Summary of the method: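 Read-out is qRT-PCR transcript level normalized to three housekeeping genes, fitted in both directions against 0.5% DMSO. Differentiated HepaRG cells received eight half-log concentrations (top 100 uM) in duplicate for 48 h in serum-free induction medium.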

[3] = read-out: Interleukin 6 (IL6), IL6 (gene 3569); assay: LTEA_HepaRG_IL6: Life Technologies and Expression Analysis (LTEA) Assay for Interleukin 6 (IL6) using HepaRG (AID 2283509)
Summary of the method: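 qRT-PCR read-out of IL6 transcript, normalized to three housekeeping genes, after 48 h chemical exposure of HepaRG cells; 8-point half-log series, top 100 uM, 0.5% DMSO vehicle. Bidirectional curve fitting against DMSO baseline.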

[4] = read-out: Potassium channel subfamily K member 1 (KCNK1), KCNK1 (gene 3775); assay: LTEA_HepaRG_KCNK1: Life Technologies and Expression Analysis (LTEA) Assay for Potassium channel subfamily K member 1 (KCNK1) using HepaRG (AID 2283511)
Summary of the method: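 HepaRG, 48 h exposure, 8-pt half-log series top 100 uM, 0.5% DMSO vehicle, duplicates. Readout: KCNK1 transcript by qRT-PCR (Fluidigm array), housekeeping-normalized; bidirectional curve fit relative to DMSO baseline.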

[5] = read-out: Keratin 19 (KRT19), KRT19 (gene 3880); assay: LTEA_HepaRG_KRT19: Life Technologies and Expression Analysis (LTEA) Assay for Keratin 19 (KRT19) using HepaRG (AID 2283512)
Summary of the method: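 KRT19 transcript measured by TaqMan qRT-PCR, referenced to three housekeeping genes, after HepaRG cells received test chemicals for 48 h. Eight half-log concentrations, top 100 uM, 0.5% DMSO vehicle; increases and decreases both fitted.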

[6] = read-out: Lipase C (LIPC), LIPC (gene 3990); assay: LTEA_HepaRG_LIPC: Life Technologies and Expression Analysis (LTEA) Assay for Lipase C (LIPC) using HepaRG (AID 2283514)
Summary of the method: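 HepaRG, 48 h exposure, 8-pt half-log series from 100 uM in 0.5% DMSO, duplicates. Readout: LIPC mRNA by Fluidigm qRT-PCR, housekeeping-normalized (ACTB/GAPDH/POLR2A). Gain or loss fitted bidirectionally against DMSO baseline.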

[7] = read-out: Lipoprotein lipase (LPL), LPL (gene 4023); assay: LTEA_HepaRG_LPL: Life Technologies and Expression Analysis (LTEA) Assay for Lipoprotein lipase (LPL) using HepaRG (AID 2283515)
Summary of the method: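 HepaRG, 48 h exposure, 8-pt half-log dilutions from 100 uM, 0.5% DMSO vehicle, duplicates; qRT-PCR (Fluidigm array) of LPL mRNA vs housekeeping genes; bidirectional curve fit relative to DMSO baseline.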

[8] = read-out: MicroRNA 122 (MIR122), gene 406906; assay: LTEA_HepaRG_MIR122: Life Technologies and Expression Analysis (LTEA) Assay for MicroRNA 122 (MIR122) using HepaRG (AID 2283516); note: the transcript read is the microRNA miR-122
Summary of the method: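 qRT-PCR read-out (TaqMan, Fluidigm array), normalized to three housekeeping genes; HepaRG cells dosed 48 h at 8 concentrations up to 100 uM in 0.5% DMSO, duplicate; gain or loss fitted against DMSO baseline.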

[9] = read-out: matrix metalloproteinase-10 (MMP10), MMP10 (gene 4319); assay: LTEA_HepaRG_MMP10: Life Technologies and Expression Analysis (LTEA) Assay for matrix metalloproteinase-10 (MMP10) using HepaRG (AID 2283517)
Summary of the method: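 Transcript levels come from Fluidigm qRT-PCR normalized to three housekeeping genes, with curves fitted bidirectionally against 0.5% DMSO. Human HepaRG cells were dosed for 48 hours at concentrations up to 100 uM.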

[10] = read-out: MYC, MYC (gene 4609); assay: LTEA_HepaRG_MYC: Life Technologies and Expression Analysis (LTEA) Assay for MYC using HepaRG (AID 2283518)
Summary of the method: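 MYC transcript changes, up or down relative to 0.5% DMSO, from TaqMan qRT-PCR normalized to three housekeeping genes. Human HepaRG cultures received chemicals for 48 h at eight half-log concentrations up to 100 uM, in duplicate.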

[11] = read-out: matrix metalloproteinase-3 (MMP3), MMP3 (gene 4314); assay: LTEA_HepaRG_MMP3: Life Technologies and Expression Analysis (LTEA) Assay for matrix metalloproteinase-3 (MMP3) using HepaRG (AID 2283519)
Summary of the method: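 qRT-PCR read-out of MMP3 mRNA (normalised to three housekeeping genes) in HepaRG liver cells after 48 h chemical exposure; 8-point half-log series, top 100 uM, 0.5% DMSO vehicle. Bidirectional curve fitting against DMSO baseline.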

[12] = read-out: Paternally Expressed 10 (PEG10), PEG10 (gene 23089); assay: LTEA_HepaRG_PEG10: Life Technologies and Expression Analysis (LTEA) Assay for Paternally Expressed 10 (PEG10) using HepaRG (AID 2283520);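 for AC50: PEG10 transcript by qRT-PCR normalised to ACTB GAPDH and POLR2A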
Summary of the method: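 qRT-PCR read-out: PEG10 mRNA normalised to three housekeeping genes, fitted bidirectionally against 0.5% DMSO vehicle. HepaRG cells received test chemicals for 48 h in serum-free induction medium, 8 points, top 100 uM, half-log steps.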

[13] = read-out: Nuclear factor NF-kappa-B p105 subunit (Homo sapiens) (UniProt P19838); assay: LTEA_HepaRG_NFKB1: Life Technologies and Expression Analysis (LTEA) Assay for Nuclear Factor Kappa B Subunit 1 (NFKB1) using HepaRG (AID 2283521)
Summary of the method: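 Differentiated human HepaRG cells were exposed for 48 h in serum-free induction medium to eight concentrations (top 100 uM, half-log steps, 0.5% DMSO), in duplicate. NFKB1 mRNA was measured by TaqMan qRT-PCR, normalized to ACTB/GAPDH/POLR2A, and fitted bidirectionally against DMSO.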

[14] = read-out: Protein phosphatase 2A (PPP2R4), PTPA (gene 5524); assay: LTEA_HepaRG_PPP2R4: Life Technologies and Expression Analysis (LTEA) Assay for Protein phosphatase 2A (PPP2R4) using HepaRG (AID 2283522)
Summary of the method: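 HepaRG, 48 h exposure, 8-pt half-log series from 100 uM, 0.5% DMSO vehicle, duplicates. Readout: PPP2R4 mRNA, Fluidigm qRT-PCR, housekeeping-normalized. Bidirectional curve fit vs DMSO baseline.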

[15] = read-out: Phosphatase and tensin (PTEN), PTEN (gene 5728); assay: LTEA_HepaRG_PTEN: Life Technologies and Expression Analysis (LTEA) Assay for Phosphatase and tensin (PTEN) using HepaRG (AID 2283523)
Summary of the method: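 HepaRG, 48 h exposure, 8-pt half-log series from 100 uM top, 0.5% DMSO vehicle, duplicates. Readout: Fluidigm qRT-PCR of PTEN transcript; housekeeping normalization (ACTB, GAPDH, POLR2A). Gain or loss fitted relative to DMSO baseline.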

[16] = read-out: solute carrier (SLC22A1), SLC22A1 (gene 6580); assay: LTEA_HepaRG_SLC22A1: Life Technologies and Expression Analysis (LTEA) Assay for solute carrier (SLC22A1) using HepaRG (AID 2283524)
Summary of the method: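 qRT-PCR readout (TaqMan, Fluidigm arrays) of SLC22A1 transcript, normalized to three housekeeping genes; bidirectional curve fit relative to 0.5% DMSO vehicle. Differentiated human HepaRG cells, 48 h chemical exposure, top concentration 100 uM, half-log steps, eight points.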

[17] = read-out: Pyruvate Dehydrogenase Kinase 4 (PDK4), PDK4 (gene 5166); assay: LTEA_HepaRG_PDK4: Life Technologies and Expression Analysis (LTEA) Assay for Pyruvate Dehydrogenase Kinase 4 (PDK4) using HepaRG (AID 2283525)
Summary of the method: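 HepaRG (human liver line), 48 h chemical exposure, 8-pt half-log CRC top 100 uM, 0.5% DMSO vehicle, duplicates. Readout: TaqMan qRT-PCR of PDK4 mRNA, housekeeping-normalized; gain/loss fit relative to DMSO baseline.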

[18] = read-out: NAD(P)H dehydrogenase [quinone] 1 (NQO1), NQO1 (gene 1728); assay: LTEA_HepaRG_NQO1: Life Technologies and Expression Analysis (LTEA) Assay for NAD(P)H dehydrogenase [quinone] 1 (NQO1) using HepaRG (AID 2283526)
Summary of the method: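 qRT-PCR read-out (Fluidigm TaqMan), normalized to three housekeeping genes, after 48 h chemical exposure of HepaRG cells. Concentrations: eight points, top 100 uM, half-log steps, 0.5% DMSO vehicle. Gain or loss of signal fitted relative to DMSO.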

Measured: AC50

Chain of Nuclear factor NF-kappa-B p105 subunit (Homo sapiens) (P19838 whole entry, looked up): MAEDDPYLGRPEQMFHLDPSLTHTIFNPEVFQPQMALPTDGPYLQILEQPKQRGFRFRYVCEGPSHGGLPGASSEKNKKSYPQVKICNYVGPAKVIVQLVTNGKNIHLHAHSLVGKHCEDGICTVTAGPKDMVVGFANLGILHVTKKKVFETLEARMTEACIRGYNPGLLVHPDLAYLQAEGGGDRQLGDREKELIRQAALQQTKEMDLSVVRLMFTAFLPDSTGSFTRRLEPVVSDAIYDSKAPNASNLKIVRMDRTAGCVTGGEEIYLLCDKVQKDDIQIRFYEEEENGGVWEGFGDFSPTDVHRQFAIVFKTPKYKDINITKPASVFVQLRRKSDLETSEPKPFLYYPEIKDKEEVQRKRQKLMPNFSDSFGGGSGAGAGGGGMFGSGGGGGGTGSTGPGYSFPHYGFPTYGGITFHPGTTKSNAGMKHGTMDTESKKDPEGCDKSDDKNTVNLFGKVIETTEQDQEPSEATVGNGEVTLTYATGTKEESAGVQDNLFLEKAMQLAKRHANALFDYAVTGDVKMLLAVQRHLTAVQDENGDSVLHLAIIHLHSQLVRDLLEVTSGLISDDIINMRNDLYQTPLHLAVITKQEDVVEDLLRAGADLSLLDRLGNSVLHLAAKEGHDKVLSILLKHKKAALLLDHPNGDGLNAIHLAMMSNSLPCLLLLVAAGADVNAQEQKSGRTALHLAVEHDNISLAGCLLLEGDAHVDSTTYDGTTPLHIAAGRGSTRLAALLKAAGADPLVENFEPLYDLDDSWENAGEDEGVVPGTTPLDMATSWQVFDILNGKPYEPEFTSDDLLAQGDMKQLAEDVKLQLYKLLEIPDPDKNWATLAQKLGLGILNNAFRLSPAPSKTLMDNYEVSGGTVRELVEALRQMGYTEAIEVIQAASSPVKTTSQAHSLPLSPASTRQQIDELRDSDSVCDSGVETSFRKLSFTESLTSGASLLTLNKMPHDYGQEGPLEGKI

O=C(O)Cc1cc(I)c(Oc2cc(I)c(O)c(I)c2)c(I)c1
active: [1] 54.8 µM | [2] 55.7 µM | [3] 54 µM | [4] 53.9 µM | [5] 0.0526 µM | [6] 52.2 µM | [7] 60.6 µM | [8] 58.6 µM | [9] 51.5 µM | [10] 52 µM | [11] 51.5 µM | [12] 228 nM | [13] 52.8 µM | [14] 54.9 µM | [15] 59.9 µM | [16] 53.1 µM | [17] 49.6 µM | [18] 33.5 µM

CC(=O)CC(C)(C)O
active: [10] 0.118 µM
not listed: [7] | [12]
inactive: all other assays above

CCCCCCCCOC(=O)CCCCCCCCC(=O)OCCCCCCCC
not listed: [2] | [7] | [10] | [12]
inactive: all other assays above

CCc1nn(C2CCCCC2)c2cc(C3(C#N)CCC(C(=O)O)CC3)ccc12 (stereo unspecified)
active: [1] 28.7 µM | [2] 75.7 µM | [3] 84.9 µM | [4] 13.1 µM | [5] 90.5 µM | [6] 78.9 µM | [8] 80.1 µM | [9] 81.6 µM | [14] 11.4 µM | [16] 72.6 µM | [17] 33.6 µM
inactive: [11] | [13] | [15] | [18]

CC#C[C@]1(O)CC[C@H]2[C@@H]3CCC4=CC(=O)CCC4=C3[C@@H](c3ccc(N(C)C)cc3)C[C@@]21C
active: [1] 26 µM | [2] 23.6 µM | [3] 37.4 µM | [4] 69 µM | [6] 67.2 µM | [8] 50 µM | [9] 33.5 µM | [10] 50 µM | [13] 50 µM | [14] 13.8 µM | [16] 25.2 µM | [17] 0.504 µM
inactive: [5] | [11] | [12] | [15] | [18]

CC(C)(C)c1ccc(O)c(C(C)(C)C)c1
active: [4] 0.0804 µM | [13] 0.162 µM
not listed: [7] | [10] | [12]
inactive: all other assays above

ClC1=C(Cl)C(Cl)(Cl)C(Cl)=C1Cl
not listed: [7] | [10] | [12]
inactive: all other assays above

CC[C@H](c1ccc(O)cc1)[C@@H](CC)c1ccc(O)cc1
active: [2] 68.1 µM | [3] 77.3 µM | [5] 90.8 µM | [14] 82.8 µM | [16] 71.4 µM | [17] 80.4 µM | [18] 81.8 µM
not listed: [7] | [10]
inactive: all other assays above
